Screening results deposited in PubChem by National Center for Advancing Translational Sciences (NCATS).
Sampled rows, rich in hits. Any-hit rate of the full collection: about 19%.
TDP1 block: TDP1 (human) enzyme inhibition; 350,000 compounds, 0.28% hits; recombinant TDP1, AlphaScreen DNA substrate cleavage; Potency, µM (top dose mostly 130 µM), for inactives: top-dose activity change, negative = inhibition, actives largely listed as inhibitors; Q9NUW8; further: potency means the concentration at half of the fitted maximal effect; on the % scale 0 is the no-effect control and ±100 the full control effect; nearly all actives have a fitted effect of over 40% in size
Target sequence (Q9NUW8 whole entry, looked up): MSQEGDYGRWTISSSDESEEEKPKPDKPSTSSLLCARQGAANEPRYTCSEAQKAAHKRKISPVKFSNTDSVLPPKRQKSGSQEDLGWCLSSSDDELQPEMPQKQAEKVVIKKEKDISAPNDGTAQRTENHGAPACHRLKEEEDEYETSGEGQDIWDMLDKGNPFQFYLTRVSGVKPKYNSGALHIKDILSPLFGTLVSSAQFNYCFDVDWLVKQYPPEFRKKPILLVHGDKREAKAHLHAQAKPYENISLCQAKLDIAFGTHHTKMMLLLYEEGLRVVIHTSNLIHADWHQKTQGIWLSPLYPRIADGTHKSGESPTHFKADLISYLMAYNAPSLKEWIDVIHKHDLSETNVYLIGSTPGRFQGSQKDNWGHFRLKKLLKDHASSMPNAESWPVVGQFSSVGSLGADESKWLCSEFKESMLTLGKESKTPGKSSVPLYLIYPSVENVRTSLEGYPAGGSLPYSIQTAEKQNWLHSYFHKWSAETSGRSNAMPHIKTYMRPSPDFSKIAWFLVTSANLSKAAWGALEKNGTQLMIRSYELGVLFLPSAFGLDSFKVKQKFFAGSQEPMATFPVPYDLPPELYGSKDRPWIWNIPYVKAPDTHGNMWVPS
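Recombinant human Tdp1 (E. coli-expressed, 1 nM final) preincubated with compounds 15 min at room temperature, then 5'-biotin/3'-phosphotyrosine-FITC DNA substrate (15 nM final) added for 5 min. AlphaScreen beads (10 ug/ml final) added 10 min; cleavage lowers signal.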
DT40 TDP1 CPT: growth inhibition of DT40 Tdp1-/-;hTDP1 cells with camptothecin (screen for TDP1 inhibitors) | chicken DT40 Tdp1-/-;hTDP1 cells + 20 nM CPT, ATP luminescence, 48 h | Potency, µM (doses to about 46.2 µM), for inactives: top-dose activity change, negative = growth inhibition, actives largely listed as inhibitors | 420,000 compounds, 12% hits; further: potency means the concentration at half of the fitted maximal effect; on the % scale 0 is the no-effect control and ±100 the full control effect; nearly all actives have a fitted effect of over 55% in size
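Cell growth measured by CellTiter-Glo luminescence after a minimum 48 h, 37 C compound exposure with 20 nM CPT in Tdp1-knockout DT40 cells stably expressing hTDP1, seeded 400/well; qHTS titration format.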
TGFb inhibitor: TGF-b pathway inhibition; HepG2 CAGA-GFP TGF-b/SMAD3 reporter, GFP fluorescence, 18 h; TGF-beta stimulated, 500 pg/mL final; Potency, µM (titrated, usually from 46.1 µM), for the others: top-dose activity, negative = inhibition, hits mostly inhibitors; 410,000 compounds, 1.2% hits; further: potency means the concentration at half of the fitted maximal effect; on the % scale 0 is the no-effect control and ±100 the full control effect; nearly all actives have a fitted effect of over 65% in size
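GFP signal (ex488/em500-530) from TGF-beta-stimulated HEPG2 CAGA-GFP cells, 500 pg/mL final, 18 h at 37 degrees C in DMEM plus 1% FBS, normalized to unstimulated and DMSO-stimulated controls.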
TDP1 cell noCPT: qHTS for Inhibitors of human tyrosyl-DNA phosphodiesterase 1 (TDP1): qHTS in cells in absence of CPT. DT40 Tdp1-/- hTDP1 cells, no CPT, ATP luminescence, 48 h. Potency, µM (titrated, usually from 46.2 µM), for inactives: top-dose activity change, negative = growth inhibition, hits mostly inhibitors. 420,000 compounds, 15% hits; further: potency means the concentration at half of the fitted maximal effect; on the % scale 0 is the no-effect control and ±100 the full control effect; nearly all actives have a fitted effect of over 55% in size
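Growth kinetics read by CellTiter-Glo luminescence after ≥48 hr at 37 °C. Cells: DT40 Tdp1-/- stably carrying human TDP1, 400 per well, compound exposure in the absence of CPT (DMSO vehicle).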
IL-1B inflam inh: inhibitors of inflammasome signaling (IL-1 beta secretion); 360,000 compounds, 4.7% hits; THP-1 LPS/ATP IL-1B secretion, AlphaLISA, 16 h; hits give low values; activity change, % at 57.5 µM; in the data active means activity change below about -50%; inconclusive means mostly about -30% to -49%; further: on the % scale 0 is the no-effect control and ±100 the full control effect
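Secreted IL-1B measured by AlphaLISA bead assay after 16 h compound exposure of THP-1 cells; compounds (final up to 57.5 uM) added 1 h before LPS (250 ng/mL) and ATP (1.25 mM) stimulation; lower signal means less secretion.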
HepG2 tox: HepG2 cytotoxicity, counter-screen for TGF-b inhibitors | HepG2 CAGA-GFP viability, ATP luminescence, 18 h | Potency, µM (top dose mostly 46.1 µM), for the others: top-dose activity change, negative = cytotoxicity, usual class: cytotoxic | 410,000 compounds, 0.76% hits | AID 588856; further: potency means the concentration at half of the fitted maximal effect
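HepG2 CAGA-GFP cells (1000/well, DMEM with 1% FBS) received compound, then TGF-beta at 500 pg/mL final, and were incubated 18 hours at 37 degrees C. Viability was read by CellTiter-Glo luminescence. Media-only wells were set as complete cell-killing and DMSO as no toxicity.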
Numbers without * were called inactive; ? = inconclusive; . = not tested or not shown; [ ] = remark or other dose. Unless noted, the call rests on the fitted dose curve; in most records, active means well fitted curve in the direction sought with a large enough effect; inconclusive means small, poorly fitted or top-dose-only effect, or another doubt; inactive means no such curve, though single readings can be large; an effect the other way counts as inactive or inconclusive.

SMILES | TDP1 block | DT40 TDP1 CPT | TGFb inhibitor | TDP1 cell noCPT | IL-1B inflam inh | HepG2 tox
Cc1cc(S(=O)(=O)Nc2ccc3cn[nH]c3c2)c(C)cc1Cl | 7% | -30% | ? | 4.6µM* | 16 | -24%
COc1cccc(CNC(=O)CSC2=Nc3ccccc3C3=NC(C(C)C)C(=O)N23)c1 (centres undefined) | 4% | 2% | 2% | -25% | . | -21%
CCCCCCn1c(CN2CCN(C(=O)OCC)CC2)nc2c1c(=O)n(C)c(=O)n2C | . | 21µM* | 13% | ? | 16 | -21%
O=C(NCc1ccccc1)c1cc(C2CCCN(S(=O)(=O)c3cccc4cccnc34)C2)on1 (centres undefined) | . | ? | 1% | ? | 15 | -5%
COc1ccc(-c2nc(NC(=O)CCNC(=O)c3ccco3)sc2C)cc1 | 8% | 23µM* | ? | 18µM* | -2 | -19%
COc1cc(OC)c(OC)cc1/C=C/c1nc2cc3ccccc3cc2c(=O)n1-c1ccc(Cl)cc1 | 13% | 13µM* | ? | 16µM* | . | -26%
Cc1ccc(C)c(OCCCCCn2ccnc2)c1 | 3% | ? | -10% | ? | -11 | -12%
COc1ccc(/C=N/NC(=O)c2cccc(NC(=O)c3ccccc3Cl)c2)cc1 | 0% | 3.7µM* | -30% | 4.6µM* | 88 | 7%
Cc1nc(N2CCN(S(=O)(=O)c3ccccc3)CC2)c2c3c(sc2n1)CC(C)CC3 (centres undefined) | 1% | -23% | -14% | ? | 9 | -3%
COc1ccc(CNC(=O)Cc2coc3ccc(C)cc23)cc1 | 4% | -5% | -19% | -20% | . | -17%
O=C(Nc1nc(-c2ccccn2)cs1)c1ccc2c(c1)OCCO2 | . | 3.3µM* | -24% | 3.3µM* | 55 | -29%
CCCCC(CC)CNC(=O)c1ccc(Cn2c(=O)[nH]c3cc(OC)c(OC)cc3c2=O)cc1 (centres undefined) | 0% | ? | 0% | ? | . | -39%
CC(=O)c1cccc(-c2ccnc3c2CC(C(=O)NCc2ccccc2)O3)c1 (centres undefined) | . | 0.73µM* | -9% | 0.65µM* | 50 | -16%
Cc1nn(-c2ccc(N3CCCCC3)nn2)c(C)c1CCC(=O)NCc1ccc(Cl)cc1 | 8% | ? | -20% | 26µM* | . | -9%
CC(C)c1ccccc1S(=O)(=O)c1cc(N)c2ncccc2c1[N+](=O)[O-] | 13% | . | . | . | . | .
O=c1c2ccccc2nc(COc2ccccc2)n1/N=C/c1c[nH]c2ccccc12 | 2% | ? | 2% | 16µM* | 8 | 1%
CCc1ccc(N/C(N)=N/c2nc(CSc3ncccn3)cc(=O)[nH]2)cc1 | 5% | ? | 16% | 13µM* | 54 | 3%
CN(C(=O)C1=CC(c2ccc3c(c2)OCO3)=NS(=O)(=O)N1C)c1ccccc1 | 11% | -11% | -7% | -12% | . | 3%
CCN(Cc1ccccc1)c1ccc(/C=C(\C#N)c2ccccn2)cc1 | 3% | -30% | -2% | ? | -14 | -4%
S=c1[nH]nc(-c2ccncc2)n1/N=C/c1cn(-c2ccccc2)nc1-c1ccccc1 | 4% | ? | -1% | ? | 75 | 7%
N#C/C(=C(/O)COC(=O)c1ccccc1O)c1nc2ccccc2s1 | 3% | -26% | 12% | 16µM* | 14 | -23%
CC1=C(C(N)=O)C(c2cccc(Br)c2)n2nc(SCc3ccccc3)nc2N1 (centres undefined) | 6% | -13% | ? | 0% | . | -1%
Cc1ncc2c(c1CNC(=O)c1ccc3c(c1)OCO3)CCN(C(=O)c1csc3c1CCCC3)C2 | . | -4%[9.04 µM] | . | -13% | . | .
Cn1c2ccccc2c(=O)c2cc(C#Cc3ccccn3)ccc21 | . | -18% | 18% | ? | 12 | 0%
CCN(CC)CCOCCOc1cc(C)c(Cl)c(C)c1 | 2% | 23µM* | -2% | 18µM* | -4 | -32%
SMILES | TDP1 block | DT40 TDP1 CPT | TGFb inhibitor | TDP1 cell noCPT | IL-1B inflam inh | HepG2 tox
COc1ccc(Nc2ccc(S(=O)(=O)N3CCCCC3)cc2[N+](=O)[O-])cc1OC | 11% | ? | ? | 21µM* | 0 | 5%
COCc1ccc(-c2c(-c3cc(OC)cc(OC)c3)oc(=O)c3cc(OC)c(OC)cc23)cc1 | 1% | 16µM* | 4% | 21µM* | 0 | 6%
COC(=O)c1ccccc1NC(=O)NCc1ccc2c(c1)OCO2 | 3% | -1% | 1% | -7% | -2 | -16%
O=C1CC(c2cc(F)cc(F)c2)c2cc3c(cc2N1)OCO3 (centres undefined) | 0% | ? | 1% | 16µM* | . | -25%
O=C(/C=C/c1ccccc1)NC(=S)NNC(=O)c1cnccn1 | 10% | 3.3µM* | -22% | 5.8µM* | 34 | 18%
COc1cccc(CNc2ncnc3onc(C)c23)c1 | -4% | 13µM* | -13% | 9.2µM* | . | -14%
NC(N)=NCC1COc2ccccc2O1 (centres undefined) | 4% | -20% | . | ? | . | .
O=c1oc2cc(O)ccc2cc1-c1nc(-c2ccc(Cl)c(Cl)c2)cs1 | -10% | 0% | 68% | -7% | . | -22%
